# Measurements: PMC11006913
# How the values were obtained:
# Assay in all cases: PBM; 200 nM protein, PBS
# Conditions in all cases: dsDNA, one strand shown
# PRRX1 [1] = biological target: PRRX1 (Homo sapiens, UniProt P54821 80-166, F113S)
# HOXD13 [2] = biological target: HOXD13 (Homo sapiens, UniProt P35453 263-343, T313R)
# HOXD13 [3] = biological target: HOXD13 (Homo sapiens, UniProt P35453 263-343)
# HOXD13 [4] = biological target: HOXD13 (Homo sapiens, UniProt P35453 263-343, T313A)
# PRRX1 [5] = biological target: PRRX1 (Homo sapiens, UniProt P54821 80-166)
# HOXB6 [6] = biological target: HOXB6 (Homo sapiens, UniProt P17509 132-218, K202E)
# HOXB6 [7] = biological target: HOXB6 (Homo sapiens, UniProt P17509 132-218)
# HOXA2 [8] = biological target: HOXA2 (Homo sapiens, UniProt O43364 129-215, R185T)
# HOXA2 [9] = biological target: HOXA2 (Homo sapiens, UniProt O43364 129-215, R185K)
# HOXA2 [10] = biological target: HOXA2 (Homo sapiens, UniProt O43364 129-215, Y150S)
# HOXA2 [11] = biological target: HOXA2 (Homo sapiens, UniProt O43364 129-215)
# PROP1 [12] = biological target: PROP1 (Homo sapiens, UniProt O75360 56-141)
# PROP1 [13] = biological target: PROP1 (Homo sapiens, UniProt O75360 56-141, R99H)
# PROP1 [14] = biological target: PROP1 (Homo sapiens, UniProt O75360 56-141, F88S)
# NKX3-2 [15] = biological target: NKX3-2 (Homo sapiens, UniProt P78367 192-278, P234S)
# NKX3-2 [16] = biological target: NKX3-2 (Homo sapiens, UniProt P78367 192-278)
# MSX2 [17] = biological target: MSX2 (Homo sapiens, UniProt P35548 130-214, R199I)
# PITX2 = PITX2 (Homo sapiens, UniProt Q99697 72-157)
# MSX2 [18] = biological target: MSX2 (Homo sapiens, UniProt P35548 130-214)
# MSX2 [19] = biological target: MSX2 (Homo sapiens, UniProt P35548 130-214, F161Y)
# ALX1 = ALX1 (Homo sapiens, UniProt Q15699 118-204, L144R)
# HESX1 [20] = biological target: HESX1 (Homo sapiens, UniProt Q9UBX0 95-180, R109Q)
# ALX3 = ALX3 (Homo sapiens, UniProt O95076 139-225, L168V)
# HESX1 [21] = biological target: HESX1 (Homo sapiens, UniProt Q9UBX0 95-180, F115L)
# Sequence of HESX1 (Homo sapiens, UniProt Q9UBX0 95-180, F115L) (Q9UBX0 95-180 F115L): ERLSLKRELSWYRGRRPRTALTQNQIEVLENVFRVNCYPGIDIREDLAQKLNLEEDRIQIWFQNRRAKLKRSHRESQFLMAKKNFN
# Sequence of PRRX1 (Homo sapiens, UniProt P54821 80-166, F113S) (P54821 80-166 F113S): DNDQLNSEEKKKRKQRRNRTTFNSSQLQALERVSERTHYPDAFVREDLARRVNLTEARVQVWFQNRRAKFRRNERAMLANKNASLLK
# Sequence of PRRX1 (Homo sapiens, UniProt P54821 80-166) (P54821 80-166): as the sequence (P54821 80-166 F113S) above, with S34F counted along it
# Sequence of HOXD13 (Homo sapiens, UniProt P35453 263-343, T313A) (P35453 263-343 T313A): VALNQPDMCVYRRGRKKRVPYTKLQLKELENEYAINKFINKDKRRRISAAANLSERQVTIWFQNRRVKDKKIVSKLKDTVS
# Sequence of HOXD13 (Homo sapiens, UniProt P35453 263-343, T313R) (P35453 263-343 T313R): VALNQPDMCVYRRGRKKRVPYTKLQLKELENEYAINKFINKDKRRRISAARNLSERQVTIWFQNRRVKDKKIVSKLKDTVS
# Sequence of HOXA2 (Homo sapiens, UniProt O43364 129-215, Y150S) (O43364 129-215 Y150S): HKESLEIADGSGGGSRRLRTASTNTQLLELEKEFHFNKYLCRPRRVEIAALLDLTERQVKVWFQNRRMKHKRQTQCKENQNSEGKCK
# Sequence of HOXA2 (Homo sapiens, UniProt O43364 129-215, R185K) (O43364 129-215 R185K): as the sequence (O43364 129-215 Y150S) above, with S22Y, R57K counted along it
# Sequence of HOXA2 (Homo sapiens, UniProt O43364 129-215, R185T) (O43364 129-215 R185T): as the sequence (O43364 129-215 Y150S) above, with S22Y, R57T counted along it
# Sequence of MSX2 (Homo sapiens, UniProt P35548 130-214, F161Y) (P35548 130-214 F161Y): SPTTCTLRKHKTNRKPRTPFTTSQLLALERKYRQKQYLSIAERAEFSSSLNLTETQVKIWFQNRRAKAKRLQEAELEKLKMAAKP
# Sequence of HOXD13 (Homo sapiens, UniProt P35453 263-343) (P35453 263-343): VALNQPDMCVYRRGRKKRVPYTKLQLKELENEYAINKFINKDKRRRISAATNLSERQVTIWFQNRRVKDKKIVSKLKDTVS
# Sequence of MSX2 (Homo sapiens, UniProt P35548 130-214, R199I) (P35548 130-214 R199I): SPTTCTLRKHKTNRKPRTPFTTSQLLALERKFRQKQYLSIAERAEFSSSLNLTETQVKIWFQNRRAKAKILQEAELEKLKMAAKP
# Sequence of MSX2 (Homo sapiens, UniProt P35548 130-214) (P35548 130-214): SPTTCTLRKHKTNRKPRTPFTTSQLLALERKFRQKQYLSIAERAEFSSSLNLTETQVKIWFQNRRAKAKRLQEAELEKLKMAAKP
# Sequence of HOXA2 (Homo sapiens, UniProt O43364 129-215) (O43364 129-215): as the sequence (O43364 129-215 Y150S) above, with S22Y counted along it
# Sequence of ALX1 (Q15699 118-204 L144R): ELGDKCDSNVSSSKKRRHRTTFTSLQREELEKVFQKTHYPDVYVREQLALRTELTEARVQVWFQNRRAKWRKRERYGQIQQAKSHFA
# Sequence of NKX3-2 (Homo sapiens, UniProt P78367 192-278, P234S) (P78367 192-278 P234S): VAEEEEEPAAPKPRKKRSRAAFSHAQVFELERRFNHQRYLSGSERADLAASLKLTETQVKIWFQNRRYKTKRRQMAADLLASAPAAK
# Sequence of NKX3-2 (Homo sapiens, UniProt P78367 192-278) (P78367 192-278): as the sequence (P78367 192-278 P234S) above, with S43P counted along it
# Sequence of HOXB6 (Homo sapiens, UniProt P17509 132-218, K202E) (P17509 132-218 K202E): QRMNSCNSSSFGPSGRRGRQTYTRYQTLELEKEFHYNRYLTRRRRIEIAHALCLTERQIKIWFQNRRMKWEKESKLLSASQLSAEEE
# Sequence of HOXB6 (Homo sapiens, UniProt P17509 132-218) (P17509 132-218): as the sequence (P17509 132-218 K202E) above, with E71K counted along it
# Sequence of PROP1 (Homo sapiens, UniProt O75360 56-141, F88S) (O75360 56-141 F88S): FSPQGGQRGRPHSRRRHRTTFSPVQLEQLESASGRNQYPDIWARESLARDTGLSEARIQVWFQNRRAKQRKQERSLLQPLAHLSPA
# Sequence of HESX1 (Homo sapiens, UniProt Q9UBX0 95-180, R109Q) (Q9UBX0 95-180 R109Q): as the sequence (Q9UBX0 95-180 F115L) above, with R15Q, L21F counted along it
# Sequence of PROP1 (Homo sapiens, UniProt O75360 56-141, R99H) (O75360 56-141 R99H): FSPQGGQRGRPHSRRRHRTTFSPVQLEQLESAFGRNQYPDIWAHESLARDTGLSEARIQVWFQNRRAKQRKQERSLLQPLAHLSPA
# Sequence of PROP1 (Homo sapiens, UniProt O75360 56-141) (O75360 56-141): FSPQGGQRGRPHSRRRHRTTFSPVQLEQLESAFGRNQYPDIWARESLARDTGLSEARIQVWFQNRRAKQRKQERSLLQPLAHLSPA
# Sequence of ALX3 (O95076 139-225 L168V): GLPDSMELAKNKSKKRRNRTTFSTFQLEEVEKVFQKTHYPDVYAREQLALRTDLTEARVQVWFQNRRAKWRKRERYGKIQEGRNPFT
sequence,measurement,setting,value
CCCAAAGG,binding signal,PRRX1 [1],"9.18 upbm affinity estimate (log intensity, higher = more binding, comparable within an allelic series)"
same,binding signal,HOXD13 [2],"9.56 upbm affinity estimate (log intensity, higher = more binding, comparable within an allelic series)"
same,binding signal,HOXD13 [3],"9.54 upbm affinity estimate (log intensity, higher = more binding, comparable within an allelic series)"
same,binding signal,HOXD13 [4],"9.58 upbm affinity estimate (log intensity, higher = more binding, comparable within an allelic series)"
same,binding signal,PRRX1 [5],"9.15 upbm affinity estimate (log intensity, higher = more binding, comparable within an allelic series)"
GCCGGACC,binding signal,PRRX1 [1],"9.13 upbm affinity estimate (log intensity, higher = more binding, comparable within an allelic series)"
same,binding signal,HOXB6 [6],"8.9 upbm affinity estimate (log intensity, higher = more binding, comparable within an allelic series)"
same,binding signal,PRRX1 [5],"9.39 upbm affinity estimate (log intensity, higher = more binding, comparable within an allelic series)"
same,binding signal,HOXB6 [7],"8.93 upbm affinity estimate (log intensity, higher = more binding, comparable within an allelic series)"
CAGGCCGC,binding signal,PRRX1 [1],"9.29 upbm affinity estimate (log intensity, higher = more binding, comparable within an allelic series)"
same,binding signal,HOXA2 [8],"7.44 upbm affinity estimate (log intensity, higher = more binding, comparable within an allelic series)"
same,binding signal,HOXA2 [9],"10.3 upbm affinity estimate (log intensity, higher = more binding, comparable within an allelic series)"
same,binding signal,HOXA2 [10],"10.4 upbm affinity estimate (log intensity, higher = more binding, comparable within an allelic series)"
same,binding signal,PRRX1 [5],"9.35 upbm affinity estimate (log intensity, higher = more binding, comparable within an allelic series)"
same,binding signal,HOXA2 [11],"7.49 upbm affinity estimate (log intensity, higher = more binding, comparable within an allelic series)"
ACTGTTAT,binding signal,PRRX1 [1],"10.2 upbm affinity estimate (log intensity, higher = more binding, comparable within an allelic series)"
same,binding signal,PROP1 [12],"8.21 upbm affinity estimate (log intensity, higher = more binding, comparable within an allelic series)"
same,binding signal,PROP1 [13],"7.73 upbm affinity estimate (log intensity, higher = more binding, comparable within an allelic series)"
same,binding signal,PROP1 [14],"7.48 upbm affinity estimate (log intensity, higher = more binding, comparable within an allelic series)"
same,binding signal,PRRX1 [5],"11.4 upbm affinity estimate (log intensity, higher = more binding, comparable within an allelic series)"
GCTCGGCC,binding signal,PRRX1 [1],"9.12 upbm affinity estimate (log intensity, higher = more binding, comparable within an allelic series)"
same,binding signal,HOXA2 [8],"7.15 upbm affinity estimate (log intensity, higher = more binding, comparable within an allelic series)"
same,binding signal,HOXD13 [2],"9.46 upbm affinity estimate (log intensity, higher = more binding, comparable within an allelic series)"
same,binding signal,HOXA2 [9],"10.3 upbm affinity estimate (log intensity, higher = more binding, comparable within an allelic series)"
same,binding signal,HOXD13 [3],"9.56 upbm affinity estimate (log intensity, higher = more binding, comparable within an allelic series)"
same,binding signal,HOXD13 [4],"9.62 upbm affinity estimate (log intensity, higher = more binding, comparable within an allelic series)"
same,binding signal,HOXA2 [10],"10.3 upbm affinity estimate (log intensity, higher = more binding, comparable within an allelic series)"
same,binding signal,NKX3-2 [15],"10.3 upbm affinity estimate (log intensity, higher = more binding, comparable within an allelic series)"
same,binding signal,PRRX1 [5],"9.13 upbm affinity estimate (log intensity, higher = more binding, comparable within an allelic series)"
same,binding signal,HOXA2 [11],"6.97 upbm affinity estimate (log intensity, higher = more binding, comparable within an allelic series)"
same,binding signal,NKX3-2 [16],"10.3 upbm affinity estimate (log intensity, higher = more binding, comparable within an allelic series)"
CGGCACCG,binding signal,PRRX1 [1],"9.31 upbm affinity estimate (log intensity, higher = more binding, comparable within an allelic series)"
same,binding signal,MSX2 [17],"9.48 upbm affinity estimate (log intensity, higher = more binding, comparable within an allelic series)"
same,binding signal,PITX2,"7.77 upbm affinity estimate (log intensity, higher = more binding, comparable within an allelic series)"
same,binding signal,MSX2 [18],"9.42 upbm affinity estimate (log intensity, higher = more binding, comparable within an allelic series)"
same,binding signal,MSX2 [19],"9.54 upbm affinity estimate (log intensity, higher = more binding, comparable within an allelic series)"
same,binding signal,PRRX1 [5],"9.57 upbm affinity estimate (log intensity, higher = more binding, comparable within an allelic series)"
AATTATTG,binding signal,PRRX1 [1],"11.1 upbm affinity estimate (log intensity, higher = more binding, comparable within an allelic series)"
same,binding signal,MSX2 [17],"12.3 upbm affinity estimate (log intensity, higher = more binding, comparable within an allelic series)"
same,binding signal,ALX1,"11.1 upbm affinity estimate (log intensity, higher = more binding, comparable within an allelic series)"
same,binding signal,MSX2 [18],"13.4 upbm affinity estimate (log intensity, higher = more binding, comparable within an allelic series)"
same,binding signal,HESX1 [20],"8.57 upbm affinity estimate (log intensity, higher = more binding, comparable within an allelic series)"
same,binding signal,ALX3,"9.77 upbm affinity estimate (log intensity, higher = more binding, comparable within an allelic series)"
same,binding signal,MSX2 [19],"13.1 upbm affinity estimate (log intensity, higher = more binding, comparable within an allelic series)"
same,binding signal,HESX1 [21],"8.02 upbm affinity estimate (log intensity, higher = more binding, comparable within an allelic series)"
ACTTTATG,binding signal,PRRX1 [1],"10 upbm affinity estimate (log intensity, higher = more binding, comparable within an allelic series)"
same,binding signal,PRRX1 [5],"10.9 upbm affinity estimate (log intensity, higher = more binding, comparable within an allelic series)"
AATCATCC,binding signal,PRRX1 [1],"10.3 upbm affinity estimate (log intensity, higher = more binding, comparable within an allelic series)"
same,binding signal,PRRX1 [5],"12.1 upbm affinity estimate (log intensity, higher = more binding, comparable within an allelic series)"
CGGAGCGC,binding signal,PRRX1 [1],"9.18 upbm affinity estimate (log intensity, higher = more binding, comparable within an allelic series)"
same,binding signal,PRRX1 [5],"9.3 upbm affinity estimate (log intensity, higher = more binding, comparable within an allelic series)"
CCGGGGTC,binding signal,PRRX1 [1],"9.27 upbm affinity estimate (log intensity, higher = more binding, comparable within an allelic series)"
same,binding signal,PRRX1 [5],"9.54 upbm affinity estimate (log intensity, higher = more binding, comparable within an allelic series)"
AGCCTTTC,binding signal,PRRX1 [1],"9.3 upbm affinity estimate (log intensity, higher = more binding, comparable within an allelic series)"
same,binding signal,PRRX1 [5],"8.88 upbm affinity estimate (log intensity, higher = more binding, comparable within an allelic series)"
CATCGGAC,binding signal,PRRX1 [1],"9.34 upbm affinity estimate (log intensity, higher = more binding, comparable within an allelic series)"
same,binding signal,PRRX1 [5],"9.14 upbm affinity estimate (log intensity, higher = more binding, comparable within an allelic series)"
CAAATGAG,binding signal,PRRX1 [1],"10.1 upbm affinity estimate (log intensity, higher = more binding, comparable within an allelic series)"
same,binding signal,PRRX1 [5],"11.5 upbm affinity estimate (log intensity, higher = more binding, comparable within an allelic series)"
CCCGTACG,binding signal,PRRX1 [1],"9.21 upbm affinity estimate (log intensity, higher = more binding, comparable within an allelic series)"
same,binding signal,PRRX1 [5],"9.33 upbm affinity estimate (log intensity, higher = more binding, comparable within an allelic series)"
AATTCAGG,binding signal,PRRX1 [1],"9.89 upbm affinity estimate (log intensity, higher = more binding, comparable within an allelic series)"
same,binding signal,PRRX1 [5],"11.3 upbm affinity estimate (log intensity, higher = more binding, comparable within an allelic series)"
GCGGTTCC,binding signal,PRRX1 [1],"9.66 upbm affinity estimate (log intensity, higher = more binding, comparable within an allelic series)"
same,binding signal,PRRX1 [5],"9.31 upbm affinity estimate (log intensity, higher = more binding, comparable within an allelic series)"
AGGTTCGC,binding signal,PRRX1 [1],"9.34 upbm affinity estimate (log intensity, higher = more binding, comparable within an allelic series)"
same,binding signal,PRRX1 [5],"9.02 upbm affinity estimate (log intensity, higher = more binding, comparable within an allelic series)"
GGACAACC,binding signal,PRRX1 [1],"9.36 upbm affinity estimate (log intensity, higher = more binding, comparable within an allelic series)"
same,binding signal,PRRX1 [5],"9.23 upbm affinity estimate (log intensity, higher = more binding, comparable within an allelic series)"
GCTCTTCC,binding signal,PRRX1 [1],"9.47 upbm affinity estimate (log intensity, higher = more binding, comparable within an allelic series)"
same,binding signal,PRRX1 [5],"9.1 upbm affinity estimate (log intensity, higher = more binding, comparable within an allelic series)"
ACAGTCGG,binding signal,PRRX1 [1],"9.61 upbm affinity estimate (log intensity, higher = more binding, comparable within an allelic series)"
same,binding signal,PRRX1 [5],"9.49 upbm affinity estimate (log intensity, higher = more binding, comparable within an allelic series)"
AATATTAG,binding signal,PRRX1 [1],"10.5 upbm affinity estimate (log intensity, higher = more binding, comparable within an allelic series)"
same,binding signal,PRRX1 [5],"12.4 upbm affinity estimate (log intensity, higher = more binding, comparable within an allelic series)"
